# Bioassay records (PubChem BioAssay)
# A selection: hits, their analogues and other compounds. The true share with any hit is near 5.7%.
# DAX1 inh-1 – inhibits human nuclear receptor DAX1 | P51843 | HEK293 Gal4-DAX1 luciferase reporter, luminescence | inhibition, % at 6.75 µM | 340,000 compounds, 0.99% hits | AID 504766;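 active means inhibition above the mean over all tested compounds plus 3 SD, cut at about 4.2% in these data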;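 further: 0% = DAX1-transfected cells with DMSO and 100% = empty-vector control cells with DMSO; inhibition shows as a rise in luminescence from relieved DAX1 repression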
# Target sequence (P51843 207-470 limits assumed): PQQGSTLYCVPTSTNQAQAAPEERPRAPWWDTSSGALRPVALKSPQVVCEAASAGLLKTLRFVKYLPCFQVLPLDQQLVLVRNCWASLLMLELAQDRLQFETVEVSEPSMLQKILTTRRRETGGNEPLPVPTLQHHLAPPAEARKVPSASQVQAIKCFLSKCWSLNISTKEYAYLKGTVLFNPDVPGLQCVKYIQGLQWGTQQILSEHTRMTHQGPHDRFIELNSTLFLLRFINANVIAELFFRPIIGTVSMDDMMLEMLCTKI
# AHR act – activates the human aryl hydrocarbon receptor; 320,000 compounds, 2.5% hits; activation, % at 5 µM; P35869; AID 2796; AHR-responsive luciferase reporter cells, luminescence; in the data active means activation above about 47%;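 further: 0% = vehicle wells and 100% = reference agonist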
# ssDAF-12 act – activates DAF-12 receptor from parasite S. stercoralis | HEK293 ssDAF-12/GRIP1 lit1-tk-luc reporter, luminescence; % of 3 µM dafachronic acid response | activation, % at 6.8 µM | 370,000 compounds, 1% hits | AID 652126;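 active means activation above the mean over all tested compounds plus 3 SD, cut at about 0.9% in these data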;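 further: 0% = DMSO-only wells and 100% = 3 µM delta7-dafachronic acid wells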
# DAX1 inh-2 – DAX1 (NR0B1) inhibition, primary screen; HEK293T StAR-luciferase reporter, SF-1/DAX-1 repression relief; inhibition, % at 6.8 µM; 370,000 compounds, 1.1% hits;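 active means inhibition above the mean over all tested compounds plus 3 SD, cut at about 3.6% in these data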;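 further: 0% = DAX-1 cells with DMSO and 100% = cells lacking DAX-1 with DMSO; higher inhibition means more luminescence from relief of DAX-1 repression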
# hgDAF12 agonist – activates the H. glycines DAF-12 receptor ligand-binding domain | HEK293 GAL4-hgDAF12 UAS-luciferase reporter, agonist luminescence; normalized to butyrate control | activation, % at 6.8 µM | 370,000 compounds, 1.8% hits;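 active means activation above a cutoff set at the mean of all screened compounds plus 3 SD, cut at about 10% in these data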;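 further: 0% = DMSO wells and 100% = sodium butyrate wells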
# hcDAF12 agonist – activates DAF-12 receptor from parasite H. contortus. HEK293 hcDAF-12 lit1-tk-luc reporter, luminescence; 0% DMSO, 100% Δ7-dafachronic acid. activation, % at 6.8 µM. 370,000 compounds, 1.4% hits. AID 652067;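 active means activation above the mean of all tested compounds plus 3 SD, cut at about 5.5% in these data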;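 further: 100% = response to 3 µM Δ7-dafachronic acid high control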
# Starred values were filed as active, the others as inactive; . = no result shown.
SMILES,DAX1 inh-1,AHR act,ssDAF-12 act,DAX1 inh-2,hgDAF12 agonist,hcDAF12 agonist
CC(=O)C1=CCC(c2ccc(C)o2)N(S(=O)(=O)c2ccc(C)cc2)C1 (centres undefined),.,.,-2,1,-2,-1
O=c1oc2ccccc2cc1-c1nc(-c2cccs2)cs1,2,62*,0.9*,1,4,6.1*
CCOC(=O)[C@]12CCCC=C1N(Cc1ccccc1)C(=O)[C@H](CC(=O)NCC1CCCCC1)C2,.,.,-1,-1,4,0
COCC(C)n1c(SCC(=O)NC(=O)NCc2ccccc2)nc2ccccc2c1=O (centres undefined),-2,0,-1,-1,1,-1
O=C(O)C(c1ccccc1)C(O)c1ccc2c(c1)OCO2 (centres undefined),0,.,0,0,-2,0
Cc1cccc(C)c1NC(=O)CNC(=O)c1cnccn1,1,-2,-1,0,1,0
N#C/C(=C1/C(=O)Nc2ccc(Br)cc21)c1ccccn1,0,25,0,-1,-1,5
CC(=O)Nc1nc(-c2ccc(Cl)cc2)ns1,3,84*,-1,2,10,3
CC(O)(c1ccccc1)c1nc(-c2cc3ccccc3o2)cs1 (centres undefined),.,.,-1,-1,5,0
CCCc1cc(=O)n2[nH]c(-c3ccc(C)cc3)cc2n1,2,69*,0,4.0*,6,2
COc1ccc(-c2nn(-c3ccccc3)cc2/C=N/NS(=O)(=O)c2ccccc2)cc1,1,50*,-1,1,3,-1
COc1cccc(/C=N/Nc2nc(Nc3ccccc3)nc(-n3nc(C)cc3C)n2)c1O,-3,60*,-1,-3,-2,-1
Cc1ccc(Cl)cc1N1C(=O)CC(Sc2ncccn2)C1=O (centres undefined),4.7*,1,0,0,-2,-1
Oc1ccc(Nc2nc(-c3ccc4ccccc4c3)cs2)cc1,-2,64*,-2,-2,-4,-1
O=C(CCc1nnc(CCCc2ccccc2)o1)NCCCC1CCCC1,0,11,0,0,11*,1
CCOC(=O)c1c(/N=C/c2ccc(OC)cc2O)sc2c1CCN(C)C2,0,0,-2,-1,-2,-2
Cc1cc(C(=O)NCC(=O)O)c(C)o1,0,0,-2,-1,1,-1
Cc1nn(-c2ccc(C(F)(F)F)cn2)c(C)c1Oc1ccccc1O,2,-1,-1,0,-1,-2
CCCOc1ccc(C(=O)Nc2ccc3c(c2)OCCO3)cc1,0,-4,1,2,13*,5.7*
Cc1cccc(-c2ncc(CN3CCCC(CO)(Cc4ccccc4C)C3)cn2)c1 (centres undefined),1,1,-2,0,2,0
Clc1c(-c2ccccc2)nnn1-c1ccccc1,3,-2,0,3,10,3
O=C(COc1ncnc2cc(Cl)ccc12)c1ccc2c(c1)OCCO2,4.8*,11,0,1,2,2
Cc1c(C(=O)N2CCCC2)c(S(=O)(=O)Nc2ccccc2)c(C)n1C,2,0,-1,0,-1,1
CC(c1nccs1)N(C)C(=O)CCc1nnc(Cc2c[nH]c3ccccc23)o1 (centres undefined),0,8,3.5*,-1,-4,2
COC(=O)c1cc(NC(=O)c2c(Cl)cnn2C)cc(C(=O)OC)c1,-2,0,-1,0,-1,-2
SMILES,DAX1 inh-1,AHR act,ssDAF-12 act,DAX1 inh-2,hgDAF12 agonist,hcDAF12 agonist
COC(=O)[C@]1(C)N[C@H](CN(C)S(=O)(=O)c2ccccc2)[C@@H]2C(=O)N(Cc3ccccc3)C(=O)[C@@H]21,-1,1,-1,0,5,-1
Cn1cc(CCOCc2ccccn2)c2ccccc21,.,.,1,3.6*,5,1
COc1cc(NC(=S)NCCCN2CCOCC2)c(OC)cc1NC(=O)c1ccco1,0,0,-1,0,0,1
COc1ccc(C2CC(C)(c3ccc(OC)cc3)Nc3ccccc3N2)cc1 (centres undefined),1,5,-1,2,12*,5.7*
CC1(C)C2C/C(=N\O)C(C)(/[N+]([O-])=C/c3cccc([N+](=O)[O-])c3)CC21 (centres undefined),1,1,-1,1,-3,0
Cc1ccc(Sc2cnn(-c3ccccc3)c(=O)c2Cl)cc1,0,61*,1,-1,-2,5
O=C(O)CC(CC(=O)Nc1ccc(F)c(Cl)c1)c1ccc(Cl)cc1Cl (centres undefined),10*,-1,-2,0,1,-1
CN(C(=O)COC(=O)c1cccnc1Cl)C1CCCCC1,1,0,0,4.5*,4,3
COc1cccc(NC(=O)Nc2nc(SC)ns2)c1,7.2*,31,0,2,12*,4
OCC1(CCOc2ccccc2)CCN(Cc2nc3ccc(F)cc3[nH]2)CC1,-3,6,-1,0,-6,1
O=C(Nc1nc2ccsc2c(=O)s1)c1ccc(Cl)cc1,5.8*,6,0.9*,2,9,5
COc1ccc(NC(=O)CN2CCN(S(=O)(=O)N3CCCCCC3)CC2)cc1,1,0,-1,0,1,-1
Cc1ccc2nc3c(c(N)c2c1)CCN3c1ccccc1,-2,4,-2,-1,0,0
COc1ccc(C2/C(=C(/O)c3ccc(Br)cc3)C(=O)C(=O)N2C)cc1 (centres undefined),1,0,-2,0,1,-1
CCOC(=O)[C@H](CCc1ccccc1)N[C@@H](C)C(=O)N1Cc2cc(OC)c(OC)cc2C[C@H]1C(=O)O,.,.,-1,-1,2,-1
O=C(NN1C(=O)c2ccccc2C1=O)c1ccncc1,1,8,-2,0,-2,-1
COc1cccc(C(=O)NNC(=O)c2cccc3ccccc23)c1,0,.,0,3,0,3
COc1cccc(NC=C2C(=O)OC(C)(C)OC2=O)c1,-2,0,-1,-1,2,1
O=C1CCCCC1C(=O)c1cn(-c2ccc(Cl)c(Cl)c2)nn1 (centres undefined),-1,4,-2,-1,0,1
CCN(CC)S(=O)(=O)c1ccc(C(=O)NCC(c2ccc(OC)cc2)N2CCOCC2)cc1 (centres undefined),-1,1,0,1,-1,-2
CCn1c(C)nc2cc(NC(=O)Nc3cccc(C(C)=O)c3)ccc21,1,9,0,0,12*,1
COc1cccc(C(=O)N[C@H](C(=O)N2CCC[C@H]2C(=O)NCc2ccccc2)C(C)C)c1,.,.,-1,-2,2,1
CC1(C)CC(=O)C=C(c2cccc(Br)c2)C1,3,0,-1,0,1,1
